# Activity calls are given as the source filed them.
# What was measured:
# [1] = small molecules captured by biotinylated probe aFSTL3 – biochemical, small-molecule microarray, fluorescence 635/667, stem cell growth factor project, primary screen (AID 1064); settings: higher = more signal;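 also: measures binding of the biotinylated anti-FSTL3 antibody to printed compounds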
# [2] = binders from COS7 lysate, DM2A8 probe, primary screen, torsin A project, cell lysate, small-molecule microarray, fluorescence 635/667 (AID 1065); settings: higher = more signal, COS7 lysate expressing mutant human TOR1A
# [3] = small molecules captured by biotinylated probe aFGF2 – biochemical, small-molecule microarray, fluorescence 635/667, stem cell growth factor project, primary screen (AID 1067); settings: higher = more signal;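 also: measures binding of biotinylated aFGF2 protein to printed compounds on slides; z-score merges feature fluorescence and signal-to-noise across triplicate slides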
# [4] = small molecules captured by biotinylated probe aFGF10 – biochemical, small-molecule microarray, fluorescence 635/667, stem cell growth factor project, primary screen (AID 1071); settings: higher = more signal;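 also: score merges 667 nm spot intensity and signal to noise from triplicate slides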
# [5] = molecular target: Neurogenic locus notch homolog protein 2 (Homo sapiens) (UniProt Q04721); assay: small molecules binding Notch2 protein – biochemical, small-molecule microarray, 635 nm fluorescence, stem cell growth factors, primary screen (AID 1073); settings: higher = more signal
# Neurogenic locus notch homolog protein 2 (Homo sapiens), sequence (Q04721 whole entry, looked up, canonical isoform): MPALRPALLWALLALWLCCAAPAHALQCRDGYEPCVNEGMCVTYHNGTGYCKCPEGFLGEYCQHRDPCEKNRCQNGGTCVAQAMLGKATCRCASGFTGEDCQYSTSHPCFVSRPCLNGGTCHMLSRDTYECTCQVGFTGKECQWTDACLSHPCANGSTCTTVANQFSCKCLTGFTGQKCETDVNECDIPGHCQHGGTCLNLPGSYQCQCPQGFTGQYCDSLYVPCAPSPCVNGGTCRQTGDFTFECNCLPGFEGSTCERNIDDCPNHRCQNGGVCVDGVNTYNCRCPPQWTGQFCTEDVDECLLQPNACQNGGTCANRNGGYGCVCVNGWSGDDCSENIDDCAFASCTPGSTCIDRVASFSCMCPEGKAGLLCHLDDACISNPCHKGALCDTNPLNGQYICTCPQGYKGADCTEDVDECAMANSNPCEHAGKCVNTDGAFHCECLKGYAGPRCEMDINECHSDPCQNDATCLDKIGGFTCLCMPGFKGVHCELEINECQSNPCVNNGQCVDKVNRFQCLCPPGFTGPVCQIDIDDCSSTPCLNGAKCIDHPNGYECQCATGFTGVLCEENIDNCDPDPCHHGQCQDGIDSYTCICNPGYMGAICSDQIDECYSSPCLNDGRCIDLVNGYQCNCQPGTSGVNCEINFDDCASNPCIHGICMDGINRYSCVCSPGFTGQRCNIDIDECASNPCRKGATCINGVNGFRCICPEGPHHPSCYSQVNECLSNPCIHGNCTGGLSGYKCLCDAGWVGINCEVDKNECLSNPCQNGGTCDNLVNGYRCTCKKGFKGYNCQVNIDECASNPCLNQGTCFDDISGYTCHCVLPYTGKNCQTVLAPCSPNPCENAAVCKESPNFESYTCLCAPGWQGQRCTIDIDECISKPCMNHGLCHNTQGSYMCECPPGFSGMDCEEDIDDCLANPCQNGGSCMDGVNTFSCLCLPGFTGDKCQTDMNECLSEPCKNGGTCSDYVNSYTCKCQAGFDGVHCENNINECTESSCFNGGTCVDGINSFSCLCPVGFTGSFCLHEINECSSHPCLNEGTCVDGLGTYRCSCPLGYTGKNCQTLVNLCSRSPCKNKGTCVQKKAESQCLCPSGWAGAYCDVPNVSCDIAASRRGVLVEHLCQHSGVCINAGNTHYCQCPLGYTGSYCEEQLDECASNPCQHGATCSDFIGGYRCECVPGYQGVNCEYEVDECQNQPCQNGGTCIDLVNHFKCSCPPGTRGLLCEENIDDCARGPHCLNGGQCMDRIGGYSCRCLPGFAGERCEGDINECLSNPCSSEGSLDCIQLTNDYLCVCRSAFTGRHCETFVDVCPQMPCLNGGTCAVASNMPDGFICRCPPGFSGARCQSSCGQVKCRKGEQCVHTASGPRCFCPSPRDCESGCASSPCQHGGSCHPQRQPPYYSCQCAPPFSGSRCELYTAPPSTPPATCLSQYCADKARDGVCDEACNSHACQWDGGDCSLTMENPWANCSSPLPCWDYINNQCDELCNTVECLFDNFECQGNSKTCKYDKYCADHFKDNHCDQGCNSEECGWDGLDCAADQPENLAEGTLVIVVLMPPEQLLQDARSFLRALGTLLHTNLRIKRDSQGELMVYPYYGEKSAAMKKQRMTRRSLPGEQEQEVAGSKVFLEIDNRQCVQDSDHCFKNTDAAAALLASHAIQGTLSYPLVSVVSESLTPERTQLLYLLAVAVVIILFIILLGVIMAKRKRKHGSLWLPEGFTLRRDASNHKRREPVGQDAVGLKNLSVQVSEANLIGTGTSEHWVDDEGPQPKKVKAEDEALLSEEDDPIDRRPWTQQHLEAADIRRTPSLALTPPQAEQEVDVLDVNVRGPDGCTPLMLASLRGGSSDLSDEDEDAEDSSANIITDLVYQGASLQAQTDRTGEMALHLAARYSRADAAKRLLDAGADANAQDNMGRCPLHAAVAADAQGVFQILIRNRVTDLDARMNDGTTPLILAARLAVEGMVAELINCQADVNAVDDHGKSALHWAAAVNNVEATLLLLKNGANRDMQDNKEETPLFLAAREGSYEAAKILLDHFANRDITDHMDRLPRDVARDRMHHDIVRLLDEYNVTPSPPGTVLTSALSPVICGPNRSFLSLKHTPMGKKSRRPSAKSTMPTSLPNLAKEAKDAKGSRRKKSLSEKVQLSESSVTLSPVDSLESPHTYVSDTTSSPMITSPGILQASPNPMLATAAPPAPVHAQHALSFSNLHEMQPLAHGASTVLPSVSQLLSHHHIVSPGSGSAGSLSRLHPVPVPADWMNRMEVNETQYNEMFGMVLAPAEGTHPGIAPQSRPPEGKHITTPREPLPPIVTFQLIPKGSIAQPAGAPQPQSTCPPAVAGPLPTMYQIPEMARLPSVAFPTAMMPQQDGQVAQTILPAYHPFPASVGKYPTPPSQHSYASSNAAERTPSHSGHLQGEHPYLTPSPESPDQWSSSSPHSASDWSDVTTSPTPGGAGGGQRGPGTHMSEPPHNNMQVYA
# [6] = molecular target: Pro-neuregulin-1, membrane-bound isoform (Homo sapiens) (UniProt Q02297); assay: small molecules binding neuregulin-1 protein – biochemical, small-molecule microarray, fluorescence 635/667, psychiatric disease protein project, primary screen (AID 1075); settings: NRG1 binding, 635 nm fluorescence, higher = more signal;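 also: score combines 667 nm spot fluorescence with signal to noise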
# [7] = test system: Neuregulin-1 EGF-like domain; assay: small molecules binding NRG1 EGF domain – biochemical, small-molecule microarray, 635 nm fluorescence, primary screen (AID 1081); settings: higher = more signal;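 also: binding of the protein to compounds printed on small-molecule microarray slides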
# [8] = FRG1 expression reporter modulators in myotubes – cell-based, C2C12 myotubes, firefly/Renilla luciferase, luminescence, FRG1 inhibition for FSHD, primary screen (AID 1084); settings: FRG1 promoter luciferase, higher = more signal, called active from +8 up or from −8 down
# [9] = small molecules captured by biotinylated probe aFST – biochemical, small-molecule microarray, fluorescence 635/667, stem cell growth factor project, primary screen (AID 1086); settings: higher = more signal;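 also: score merges 667 nm fluorescence with signal-to-noise of each printed compound spot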
# [10] = binders of probe aHhip on microarray, primary screen, stem cell growth factor project, biochemical, small-molecule microarray, fluorescence 635/667 (AID 1087); settings: higher = more signal;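 also: score merges spot fluorescence at 667nm with spot signal to noise ratio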
# [11] = test system: PRMT1 (protein arginine N-methyltransferase 1); assay: small molecules binding arginine methyltransferase PRMT1 – biochemical, small-molecule microarray, 635 nm fluorescence, primary screen (AID 1088); settings: higher = more signal;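 also: binding of Prmt1 protein to compounds spotted on small-molecule microarray slides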
# [12] = growth effects on S. cerevisiae YJM789 – YJM789 clinical isolate, OD600, 24 h, basal, primary screen (AID 1089); settings: higher = more signal, called active from +8 up or from −8 down;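 also: growth of clinical yeast isolate S. cerevisiae YJM 789 seeded 1000 cells per well; test concentration not given here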
# [13] = S. pombe growth modifiers, basal conditions – strain 972, OD600, 24 h, no modulator, primary screen (AID 1090);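 also: basal condition with compound alone and no growth modifier present; test concentration not given here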; settings: S. pombe 972 growth, higher = more signal, called active from +8 up or from −8 down
# [14] = budding yeast growth modifiers under rapamycin – strain BY4716, OD600, 96 h, primary screen (AID 1091); also: test concentration not given here; settings: S. cerevisiae BY4716 + rapamycin, higher = more signal, called active from +8 up or from −8 down
# [15] = molecular target: Torsin-1A-interacting protein 2 (Homo sapiens) (UniProt Q8NFQ8); assay: small molecules binding lysate-expressed LULL1 – cell lysate, human LULL1 lysate, 635/667 nm fluorescence, primary screen (AID 1092); settings: small-molecule microarray, hLULL1 lysate binding, 635 nm fluorescence; higher = more signal;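 also: probe is lysate of COS7 cells overexpressing human LULL1; score merges per-feature 667 nm fluorescence with signal-to-noise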
# [16] = optical density change of DRC41 E. coli – strain DRC41, OD650, 24 h, E. coli filamentation project, primary screen (AID 1093);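 also: MC1000 strain lacking acrAB efflux and sulA so SOS filamentation is blocked; test concentration not given here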; settings: E. coli DRC41 growth, higher = more signal, called active from +8 up or from −8 down
# [17] = probe aLefty2 binding to arrayed compounds – biochemical, biotinylated probe, 635/667 nm fluorescence, primary screen (AID 1094); settings: small-molecule microarray, higher = more signal;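 also: score merges spot fluorescence near 667 nm with spot signal-to-noise ratio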
# [18] = test system: Noggin (protein binding on small-molecule microarray); assay: small molecules binding Noggin protein – biochemical, 635/667 nm fluorescence, primary screen (AID 1095); settings: 635 nm fluorescence, higher = more signal;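 also: score merges 667 nm feature fluorescence with signal to noise over triplicate slides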
# [19] = molecular target: Neurogenic locus notch homolog protein 3 (Homo sapiens) (UniProt Q9UM47); assay: small molecules binding NOTCH3 protein – biochemical, 635/667 nm fluorescence, primary screen (AID 1096); settings: small-molecule microarray, 635 nm fluorescence, higher = more signal
# Neurogenic locus notch homolog protein 3 (Homo sapiens), sequence (Q9UM47 whole entry, looked up): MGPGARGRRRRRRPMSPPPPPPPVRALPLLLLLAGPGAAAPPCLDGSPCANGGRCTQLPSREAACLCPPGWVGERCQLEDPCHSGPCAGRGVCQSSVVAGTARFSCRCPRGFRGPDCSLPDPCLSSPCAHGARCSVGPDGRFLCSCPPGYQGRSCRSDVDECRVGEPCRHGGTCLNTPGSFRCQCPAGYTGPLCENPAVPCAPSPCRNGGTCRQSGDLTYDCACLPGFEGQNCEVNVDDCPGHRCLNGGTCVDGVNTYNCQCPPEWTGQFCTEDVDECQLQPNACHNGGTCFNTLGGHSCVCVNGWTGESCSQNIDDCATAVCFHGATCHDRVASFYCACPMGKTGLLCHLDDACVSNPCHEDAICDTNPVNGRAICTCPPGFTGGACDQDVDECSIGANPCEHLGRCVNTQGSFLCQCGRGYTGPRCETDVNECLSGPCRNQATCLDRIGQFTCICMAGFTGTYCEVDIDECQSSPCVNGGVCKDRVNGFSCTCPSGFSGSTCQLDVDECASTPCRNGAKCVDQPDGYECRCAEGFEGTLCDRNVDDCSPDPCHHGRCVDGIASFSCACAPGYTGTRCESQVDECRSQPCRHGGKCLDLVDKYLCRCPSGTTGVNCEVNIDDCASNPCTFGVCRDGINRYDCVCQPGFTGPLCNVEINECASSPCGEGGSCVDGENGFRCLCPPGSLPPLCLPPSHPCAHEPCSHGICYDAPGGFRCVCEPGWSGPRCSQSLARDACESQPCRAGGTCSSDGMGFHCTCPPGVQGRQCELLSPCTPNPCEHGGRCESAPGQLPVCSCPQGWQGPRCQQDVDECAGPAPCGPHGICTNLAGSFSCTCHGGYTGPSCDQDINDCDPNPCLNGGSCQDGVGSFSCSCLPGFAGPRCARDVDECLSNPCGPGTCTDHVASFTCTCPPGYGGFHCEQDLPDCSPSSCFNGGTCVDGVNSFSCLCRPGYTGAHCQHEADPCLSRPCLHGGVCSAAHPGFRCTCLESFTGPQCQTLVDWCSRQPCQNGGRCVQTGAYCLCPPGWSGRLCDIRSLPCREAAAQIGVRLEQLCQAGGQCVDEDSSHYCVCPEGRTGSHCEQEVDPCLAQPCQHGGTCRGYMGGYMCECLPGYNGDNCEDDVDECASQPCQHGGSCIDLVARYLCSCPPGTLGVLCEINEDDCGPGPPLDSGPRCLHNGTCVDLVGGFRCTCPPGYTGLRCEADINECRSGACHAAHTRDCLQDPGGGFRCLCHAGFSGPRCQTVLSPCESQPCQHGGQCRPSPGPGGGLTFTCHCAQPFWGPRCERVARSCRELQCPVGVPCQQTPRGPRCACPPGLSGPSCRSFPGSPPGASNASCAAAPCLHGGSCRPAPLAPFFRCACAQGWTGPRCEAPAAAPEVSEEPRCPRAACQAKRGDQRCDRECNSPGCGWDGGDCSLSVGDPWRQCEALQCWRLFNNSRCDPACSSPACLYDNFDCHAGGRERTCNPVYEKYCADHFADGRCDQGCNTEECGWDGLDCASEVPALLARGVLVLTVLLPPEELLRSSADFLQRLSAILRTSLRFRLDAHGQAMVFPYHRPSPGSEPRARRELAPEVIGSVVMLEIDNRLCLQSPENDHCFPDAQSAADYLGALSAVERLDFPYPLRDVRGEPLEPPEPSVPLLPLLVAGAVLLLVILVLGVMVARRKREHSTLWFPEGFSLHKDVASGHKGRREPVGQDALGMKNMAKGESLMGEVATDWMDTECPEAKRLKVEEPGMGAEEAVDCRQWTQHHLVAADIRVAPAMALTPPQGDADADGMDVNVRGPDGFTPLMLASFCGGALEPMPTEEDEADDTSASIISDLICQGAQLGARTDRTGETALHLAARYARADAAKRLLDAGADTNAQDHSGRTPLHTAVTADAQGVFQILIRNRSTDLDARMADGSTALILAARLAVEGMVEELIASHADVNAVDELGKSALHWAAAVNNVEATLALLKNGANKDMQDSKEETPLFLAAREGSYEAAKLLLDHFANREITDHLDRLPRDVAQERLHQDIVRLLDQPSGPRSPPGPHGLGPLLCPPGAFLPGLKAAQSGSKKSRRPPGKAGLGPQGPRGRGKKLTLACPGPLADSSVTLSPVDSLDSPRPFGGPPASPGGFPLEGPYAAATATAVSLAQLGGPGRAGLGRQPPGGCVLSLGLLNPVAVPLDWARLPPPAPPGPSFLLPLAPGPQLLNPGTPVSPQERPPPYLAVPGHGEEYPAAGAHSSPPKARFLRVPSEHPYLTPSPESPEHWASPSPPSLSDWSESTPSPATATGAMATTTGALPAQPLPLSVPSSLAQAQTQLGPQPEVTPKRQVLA
# [20] = probe aEGFR binding to arrayed compounds – biochemical, biotinylated probe, 635/667 nm fluorescence, primary screen (AID 1097); settings: small-molecule microarray, higher = more signal;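 also: probe is a biotinylated anti-EGFR antibody binding compounds printed on slides; score combines fluorescence near 667 nm and signal to noise of each spot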
SMILES,composite z-score [1],composite z-score [2],composite z-score [3],composite z-score [4],composite z-score [5],composite z-score [6],composite z-score [7],z-score [8],composite z-score [9],composite z-score [10],composite z-score [11],z-score [12],z-score [13],z-score [14],composite z-score [15],z-score [16],composite z-score [17],composite z-score [18],composite z-score [19],composite z-score [20]
CC(C)CNC(=O)[C@@H]1c2ccccc2C(=O)N(Cc2ccccc2Cl)[C@H]1c1ccc(CO)cc1,0.29,0.0116,-0.129,-0.833,-0.595,-1.27,0.252,-1.38 (inactive),-0.295,-0.236,-0.469,-0.691 (inactive),-0.354 (inactive),-0.332 (inactive),3.09,0.534 (inactive),0.0529,-1.04,-1.08,-0.239
O=C1OCCC=C[C@H]2OC34C=CCN(c5ccc(Cl)cc5)C(=O)[C@H]3N(CCO)C(=O)[C@@H]4C12 (stereo not given in full),0.0828,1.85,-0.166,-0.434,-0.568,-0.666,-0.501,-0.0731 (inactive),-0.564,-0.0618,-0.502,-0.237 (inactive),-0.335 (inactive),-0.253 (inactive),-0.241,0.474 (inactive),-0.121,-0.545,-0.0792,-0.194
Cc1ccc(S[C@]2(C(=O)NCCCN(C)C)CC(=O)N(Cc3ccccc3Cl)[C@@H]2c2ccc(CO)cc2I)cc1,1.23,-0.42,-0.0996,-0.855,-1.17,1.07,0.801,-1.4 (inactive),0.141,-0.0346,-0.338,0.641 (inactive),-2.52 (inactive),1.43 (inactive),0.605,0.562 (inactive),0.258,-0.845,-1.22,-0.209
O=C1N(CCS(=O)(=O)c2ccccc2)c2ccccc2[C@@H]2OC(c3ccc(OCCCO)cc3)=N[C@]12CCS(=O)(=O)c1ccccc1,0.359,0.145,0.0069,0.291,1.44,0.195,1.28,-3.3 (inactive),0.855,0.0053,1.54,0.864 (inactive),1.78 (inactive),4.01 (inactive),3.46,0.678 (inactive),0.471,0.833,1.14,-0.0333
[N-]=[N+]=NCc1ccccc1C[C@]1(C(=O)N2CCCCC2)N=C(c2ccc(OCCCO)cc2)O[C@H]1c1ccccc1,0.393,0.449,-0.0165,0.39,1.07,0.618,0.849,-4.27 (inactive),0.485,0.0722,0.762,0.202 (inactive),-1.1 (inactive),22.5 (active),2.46,1.31 (inactive),0.124,0.0914,0.344,-0.125
CC(=O)NCCCC[C@@H]1NC(=O)[C@@H]2C[C@H](C(=O)NCCCCCC[N+](C)(C)C)[C@H](c3ccc(O)cc3)N2C1=O,0.101,0.437,-0.224,0.204,0.472,0.148,1.23,3.02 (inactive),-0.0677,0.0881,0.914,0.124 (inactive),-0.16 (inactive),0.216 (inactive),1.43,-0.453 (inactive),0.104,0.761,0.157,-0.476
CC1CC/C=C\[C@H]2OC34C=CCN(CCN5CCOCC5)C(=O)[C@H]3N(CCCCCCO)C(=O)[C@@H]4C2C(=O)O1 (stereo not given in full),-0.0847,-0.686,-0.129,-0.445,-0.894,-0.539,1.44,0.647 (inactive),-0.493,-0.171,-0.592,0.0356 (inactive),-0.573 (inactive),0.132 (inactive),0.318,-0.263 (inactive),-0.192,-0.403,-0.218,-0.278
C=CCN1C(=O)[C@]2(O[C@H](CCO)[C@@H]([Si](C)(C)c3ccc(OC)cc3)[C@@H]2C)c2ccccc21,-0.277,-0.313,-0.144,-0.314,-0.599,0.174,0.122,-3.89 (inactive),-0.488,-0.0933,-0.539,-2.75 (inactive),-3.07 (inactive),5.72 (inactive),0.602,-0.41 (inactive),-0.0962,-0.788,-0.593,-0.178
NCCCC[C@@H]1NC(=O)[C@H]2C[C@@H](C(=O)O)[C@@H](c3cccc(OCCO)c3)N2C1=O,1.34,1.57,0.097,0.856,1.61,2.05,1.4,0.805 (inactive),2.16,-0.0474,1.53,1.42 (inactive),-1.66 (inactive),-0.503 (inactive),3.33,-1.31 (inactive),0.781,1.85,1.02,0.703
CCOC(=O)C1=CC[C@@H](c2ccccc2)N(S(=O)(=O)c2ccc(C)cc2)[C@H]1C#N,-0.18,-0.0196,-0.0381,0.848,1.25,0.741,1.29,1.04 (inactive),1.1,-0.191,0.811,0.0536 (inactive),-1.06 (inactive),0.281 (inactive),2.99,-0.121 (inactive),-0.0179,-0.14,0.612,0.0985

# — PubChem BioAssay
